Only some compounds are listed: those with a hit (about 0.84% of all), similar ones and a draw of the others.
PPARg SRC1 recr: PPARgamma agonists recruiting SRC-1 coactivator, primary screen, biochemical; Peroxisome proliferator-activated receptor gamma (Homo sapiens), P37231; PPARgamma-SRC-1 coactivator recruitment biochemical assay; activation, % at 8 µM; 0.41% of 200,000 active; in the data active means activation above about 19%
Target sequence (P37231 whole entry, looked up): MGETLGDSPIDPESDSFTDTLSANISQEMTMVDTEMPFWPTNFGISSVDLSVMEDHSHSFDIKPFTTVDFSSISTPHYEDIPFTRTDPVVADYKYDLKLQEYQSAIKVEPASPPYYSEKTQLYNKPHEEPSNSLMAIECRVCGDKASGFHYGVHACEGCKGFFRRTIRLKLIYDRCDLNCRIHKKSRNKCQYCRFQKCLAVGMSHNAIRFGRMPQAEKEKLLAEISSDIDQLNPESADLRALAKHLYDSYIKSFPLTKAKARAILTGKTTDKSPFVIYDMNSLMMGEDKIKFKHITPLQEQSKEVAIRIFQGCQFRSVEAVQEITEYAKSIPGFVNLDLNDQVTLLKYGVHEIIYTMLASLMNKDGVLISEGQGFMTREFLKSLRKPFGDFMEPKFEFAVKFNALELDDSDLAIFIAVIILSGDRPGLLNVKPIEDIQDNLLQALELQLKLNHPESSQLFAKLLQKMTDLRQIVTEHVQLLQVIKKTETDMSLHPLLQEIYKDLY
PPARg SRC3 recr: PPARgamma agonists recruiting SRC-3 coactivator, primary screen, biochemical; biochemical PPARgamma/SRC-3 coactivator recruitment assay; activation, % at 8 µM; 0.26% of 200,000 active; AID 731, 2007; in the data active means activation above about 23%
PPARg SRC-2 ag: agonists of PPARg-SRC-2 recruitment, primary screen, biochemical, HTS; Peroxisome proliferator-activated receptor gamma (Homo sapiens), P37231; PPARgamma LBD-SRC-2 recruitment; 0.34% of 200,000 active; activation, % at 8 µM; in the data active means activation above about 22%
TR-FRET SRC-2 ct: TR-FRET signal artefacts, primary screen, artefact control for PPARgamma SRC-2 agonist project, biochemical | TR-FRET artefact counter-screen; hits give high values | TR-FRET ratio at 8 µM | 0.4% of 200,000 active | AID 1049, 2008
SRC1 TRFRET art: TR-FRET detection interference compounds, primary screen, artefact control for PPARgamma SRC-1 recruitment agonists, biochemical, TR-FRET emission ratio; TR-FRET ratio at 8 µM; TR-FRET detection artefact counter-screen; hits give high values; AID 1051, 2008; 0.34% of 99,000 active; in the data active means TR-FRET ratio above about 2300
SRC3 TRFRET art: TR-FRET detection interference compounds, artefact control for PPARgamma SRC-3 recruitment agonists, biochemical, TR-FRET ratio. TR-FRET artefact counter-screen, PPARgamma/SRC-3 format; hits give high values. TR-FRET ratio at 8 µM. 0.39% of 99,000 active. AID 1048, 2008
Hits are given with their value; n = inactive; x = not tested or not shown. Unless noted, no stated cut-off is given here; in the data, active means TR-FRET ratio above about 2000; inactive means the rest.

SMILES | PPARg SRC1 recr | PPARg SRC3 recr | PPARg SRC-2 ag | TR-FRET SRC-2 ct | SRC1 TRFRET art | SRC3 TRFRET art
CN=C(Nc1cc(Cl)ccc1Cl)SC1CC(=O)N(c2ccc(C(=O)OC)cc2)C1=O (stereo unspecified) | n | n | n | n | x | x
CNC(=S)N1N=C(c2ccc(C)cc2)CC1c1cc(OC)ccc1OC (stereo unspecified) | n | n | n | n | 2589 | 2547
NNc1nc2c(-c3ccc(F)cc3)nnn2c2ccccc12 | 24 | n | n | n | n | n
CCc1cccc(C)c1NC(=S)NCc1ccc2c(c1)cc(C)n2C | n | n | n | n | n | 2094
COc1ccc(-c2noc(Cc3ccccc3OC)n2)cc1 | n | 26 | n | n | x | x
COc1ccc(C(C(=O)NC2CCCC2)N(C(=O)c2snc(-c3ccc(F)cc3)c2N)c2ccc(OC)cc2)cc1 (stereo unspecified) | n | n | n | 2223 | x | x
O=C(CCc1nc2ccccc2c(=O)[nH]1)OCc1ccc(Cl)cc1Cl | n | n | n | n | n | n
CCN1/C(=C/c2ccc3cc(C)ccc3[n+]2C)Sc2ccc3sccc3c21 | 96 | 46 | 53 | 2435 | 3458 | 2512
Cc1[nH]c(=S)c(C#N)c2c1CCCC2 | n | n | n | n | n | n
CCn1c(SCC(=O)OC)nnc1-c1ccncc1 | n | n | n | n | x | x
OCC1(Cc2ccc(Cl)cc2)CCN(Cc2ccc3nsnc3c2)CC1 | n | n | n | n | 2393 | n
O=C(COc1ccccc1[N+](=O)[O-])N(Cc1ccccc1)c1ccccn1 | n | n | n | n | n | n
Cc1cc(C)c(C#N)c(SCc2ccc(F)cc2)n1 | n | n | n | n | n | n
Cn1cccc1CC(=O)N/N=C/C(Cl)=C/c1ccccc1 | n | n | n | n | 2381 | n
Oc1ccc(Cl)cc1C1=NNC(c2cc(Br)cc3c2OCOC3)C1 (stereo unspecified) | n | n | n | n | 2488 | n
Cc1ccc(/C(O)=C2\C(=O)C(=O)N(c3cc(C)on3)C2c2cccc(Cl)c2)cc1 (stereo unspecified) | n | n | n | n | x | x
CC(C)NC(=O)COC(=O)c1cccc(NS(=O)(=O)/C=C/c2ccccc2)c1 | n | n | 21.9 | n | n | n
CCOC(=O)C1=C(C)Nc2ccccc2N=C1NC(=O)c1ccc(Cl)c(S(=O)(=O)N2CCCC2)c1 | n | n | n | n | n | 2223
CCN(CC)S(=O)(=O)c1ccc(Oc2ccccc2)cc1 | n | n | n | n | x | x
O=C(COC(=O)C1CCN(S(=O)(=O)c2cccs2)CC1)c1cc2ccccc2o1 | n | n | n | 2135 | x | x
COc1ccccc1CCC(=O)Nc1ccc(C)cc1Cl | n | n | n | n | n | n
Cc1nc(SCc2nc3ccccc3[nH]2)c2oc3ccccc3c2n1 | n | n | n | n | x | x
Cc1c2c(c(C)n1C)C(C(=O)NC1CCCCC1)N(Cc1ccccc1)C2=O (stereo unspecified) | n | n | n | n | n | n
O=c1cc(Cn2ccnc2)c2cc3c(cc2o1)CCC3 | n | 29.3 | n | n | x | x
C1CN(CC23CC4CC(CC(C4)C2)C3)CCO1 | n | n | n | n | x | x
SMILES | PPARg SRC1 recr | PPARg SRC3 recr | PPARg SRC-2 ag | TR-FRET SRC-2 ct | SRC1 TRFRET art | SRC3 TRFRET art
O=C(CC1CCCC1)Nc1ccc2c(c1)CCC2 | n | n | 57 | n | x | x
COc1ccccc1NS(=O)(=O)c1cc(NC(=O)c2ccc3c(c2)OCCO3)ccc1C | n | n | n | n | n | n
COc1ccc(Cn2c(-c3ccc(C)cc3)nc3c(c(=O)c4ccccc4n3C)c2=O)cc1 | n | n | 29 | 2131 | n | n
CCn1c(=O)cc(SCC(=O)NCc2ccc(C)o2)c2ccccc21 | n | n | n | n | x | x
CN1/C(=C\C(=O)COc2ccc3c(c2)OCO3)C(C)(C)c2ccccc21 | n | n | n | 2258 | x | x
CCN(CC)S(=O)(=O)c1ccc2c(c1)nc(CCC(=O)OCC(=O)Nc1cc(Cl)cc(Cl)c1)n2C | n | n | n | n | n | n
CCOC(=O)C1CCN(C(=O)CSc2ccccc2Cl)CC1 | 21.2 | n | n | n | n | n

Screens deposited in PubChem BioAssay by The Scripps Research Institute Molecular Screening Center.
